Potency data for 9 compounds are collected here from PubChem BioAssay (NCATS).

Structures are written as SMILES. Results filed as inconclusive are left out. Entries that show only a call come without a potency. Calls of active or inactive are those of the source. The call rests on the fitted dose curve; in most records, active means well fitted cell-killing curve with a large enough effect; inconclusive means small, poorly fitted or top-dose-only effect; inactive means flat fitted curve, though single readings scatter.
Potency means the concentration at half of the fitted maximal effect.

This test in a line: Cellular viability qHTS for adrenocortical cancer (ACC) cell line NCI-H295R (AID 1963990). Further: nearly all actives have a fitted effect of over 60% in size. Particulars: CellTiter-Glo ATP luminescence, 48 h; series mostly up to 46.1 µM. An outline of the steps:
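Readout: CellTiter-Glo luminescence, 20 min RT. Exposure: 48 h, 37C/5% CO2. Cells: NCI-H295R, ITS-DMEM serum-free. Range: up to 46 uM. Analysis: 4PL fit, IC50 plus efficacy.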
As for `Nc1nc(N)c2nc(-c3ccccc3)c(N)nc2n1`, the Potency was 4.61 µM (active).
With `Oc1c(I)cc(Cl)c2cccnc12`, the Potency is 14.6 µM (active).
For `Oc1c(I)cc(I)c2cccnc12`, the Potency was 3.66 µM (active).
Regarding `O=C(NCC(=O)N1CC[C@H](NC2CCC(O)(c3ccc(-c4ncccn4)cn3)CC2)C1)c1cccc(C(F)(F)F)c1` (some centres undefined), the Potency result was “inactive”.
With `COc1ccc(Nc2cc(-c3cnc(N)nc3)nc(N3CCOCC3)n2)cn1`, the Potency was 2.24 µM (active).
With `O=C(Nc1cccnc1)c1cc(-c2ccnc(F)c2)ccc1OCc1ccccc1`, the Potency result is “inactive”.
Turning to `CCOC(=O)C(C#N)=C(c1ccccc1)c1ccccc1`, the Potency result was “inactive”.
Consider `CC(C)N=C(N)/N=C(\N)Nc1ccc(Cl)cc1`, for which the Potency result is “inactive”.
For `CC(C)NCC(O)c1ccc2ccccc2c1` (centres undefined) the value was “inactive”.
